From PubChem BioAssay (NCI)
This is part of a sample that, as a whole, favours compounds with a hit. Of some 83,000 tested, about 20% had one in any assay.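 Treatment: one concentration, 48 hours, 96-well format. Scoring: percent growth, with anything below 10 considered active.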 A number with no mark means an inactive call. Active and inactive are the calls of the source.

Experiments:
Assay in all cases: NCI-60 one-dose screen, 48 h (100 = growth as untreated, 0 = no growth, -100 = all killed)
Conditions in all cases: 10 µM unless noted
SK-MEL-2 melanoma = system: SK-MEL-2 melanoma
EKVX NSCLC = system: EKVX NSCLC
SN12C renal = system: SN12C renal
UO-31 renal = system: UO-31 renal
TK-10 renal = system: TK-10 renal
ACHN renal = system: ACHN renal
A498 renal = system: A498 renal
CCRF-CEM leukemia = system: CCRF-CEM leukemia
MOLT-4 leukemia = system: MOLT-4 leukemia
CAKI-1 renal = system: CAKI-1 renal

Structure (SMILES) | growth (SK-MEL-2 melanoma) | growth (EKVX NSCLC) | growth (SN12C renal) | growth (UO-31 renal) | growth (TK-10 renal) | growth (ACHN renal) | growth (A498 renal) | growth (CCRF-CEM leukemia) | growth (MOLT-4 leukemia) | growth (CAKI-1 renal) [%]
COc1ccc(SC2c3cc(OC)c(OC)cc3Oc3nc(N)c(C#N)c(N)c32)cc1 (stereo unspecified) | -26.3% (active) | -51.7% (active) | -90.6% (active) | -100% (active) | -49.6% (active) | -95.6% (active) | -13.8% (active) | -37.2% (active) | -26.8% (active) | 
Cc1cc2nc3[nH]c4ccccc4c3nc2cc1C | 104% | 79.3% | 83.4% | 68.4% | 107% | 91.9% | 121% | 76.2% | 89.7% | 
COc1cc(-c2nn(-c3ccc(Br)cc3)cc2C(=O)O)ccc1O | 83.1% | 87.2% | 109% | 82.4% | 125% | 112% | 107% | 90.1% | 78.7% | 
CN1CCN(c2nc(NCCCNc3ccnc4cc(Cl)ccc34)c3ccccc3n2)CC1 | 80.7% | 77.3% | 57.2% | 37.3% | 116% | 50% | 72.1% | 18.6% | 18.6% | 
CCNC(=O)Oc1ccc(/C(=C(\C)c2ccc(Cl)cc2)c2ccc(OCCN(CC)CC)cc2)cc1 | 38.1% | 60.1% | 66.1% | 25.8% | 80.4% | 71.3% | 85.5% | 16.4% | 7.99% (active) | 
Cn1ccnc1C(=O)/C=C/c1ccc(CC(=O)Nc2ccccc2)cc1 | 54.6% | 17.6% | 16.1% | 16% | 17.6% | 29% | 44.9% | 2.06% (active) | -1.23% (active) | 
O=C(CN1CCCCC1)Nc1ccc2oc(=O)ccc2c1 | 96.8% | 101% | 101% | 79.1% | 108% | 111% | 106% | 86% | 83.1% | 
Cc1cc(N2CCCCC2)nc(NC2CCCC(Nc3ccnc4cc(Cl)ccc34)C2)n1 (stereo unspecified) | -77% (active) | 7.48% (active) | -74.9% (active) | -99% (active) | -61.8% (active) | -86.2% (active) | -29% (active) | -17.8% (active) | -28.2% (active) | 
CSc1ccc(-c2ccccc(=O)c2O)cc1 | 15.2% | 11.5% | 11.9% | -17.8% (active) | 33.4% | 6.58% (active) | 36.2% | 3.72% (active) | 2.65% (active) | 
CCN1CCN(c2nc(NCCCNc3ccnc4cc(Cl)ccc34)c3ccccc3n2)CC1 | -10.5% (active) | 63.1% | 48.2% | -5.29% (active) | 42.3% | 5.28% (active) | 81% | 12.2% | 13.6% | 
Cc1cc(N2CCCCCC2)nc(NC2CCCC(Nc3ccnc4cc(Cl)ccc34)C2)n1 (stereo unspecified) | -82.2% (active) | -27.5% (active) | -90.7% (active) | -93.5% (active) | -81.2% (active) | -98.6% (active) | -74.7% (active) | -29.2% (active) | -51.8% (active) | 
Clc1ccc2c(NCCNc3nc(N4CCOCC4)nc4ccccc34)ccnc2c1 | -42.9% (active) | 31.1% | 0.0194% (active) | -89% (active) | -88.6% (active) | -44.2% (active) | -12.8% (active) | -8.56% (active) | 11.7% | 
CN(C)c1ccc(N=Nc2ccc(Br)cn2)c(O)c1 | 18.8% | 14.3% | 12.3% | 3.75% (active) | 33.9% | 7.81% (active) | 53.9% | -0.72% (active) | 1.73% (active) | 
CCNC(=O)Oc1ccc(/C(=C(\C)c2ccc(Cl)cc2)c2ccc(OCCN3CCCCC3)cc2)cc1 | 62.9% | 57.4% | 64.8% | 39.3% | 83.7% | 79.9% | 83.6% | 22.4% | 10.7% | 
Cc1cc(N[C@@H]2CCC[C@H](Nc3ccnc4cc(Cl)ccc34)C2)nc(N2CCCCCC2)n1 | -75.7% (active) | 7.62% (active) | -74.8% (active) | -95.6% (active) | -67.7% (active) | -85.5% (active) | -87.6% (active) | -23.1% (active) | -18.5% (active) | 
CN1C(=O)C2(SCC(C(=O)NCc3ccccc3)N2C(=O)C2CCCCC2)c2ccccc21 (stereo unspecified) | 81.8% | 86.8% | 102% | 64% | 115% | 104% | 98.9% | 102% | 78.7% | 
CCc1nc(N)nc(N)c1C#CC(C)c1ccc(-c2ccncc2)cc1Cl (stereo unspecified) | 33.3% | 25% | 18.4% | 10.9% | 18.8% | 14.1% | 22.7% | 10.9% | 10.2% | 
Cc1cc(N2CCCC2)nc(NC2CCCC(Nc3ccnc4cc(Cl)ccc34)C2)n1 (stereo unspecified) | -87.5% (active) | 11.1% | -49.4% (active) | -93.3% (active) | -74.5% (active) | -98% (active) | -18.4% (active) | -22.2% (active) | -20.8% (active) | 
CSc1ccc(SC2c3ccc(C)cc3Oc3nc(N)c(C#N)c(N)c32)cc1 (stereo unspecified) | -58.9% (active) | -48.6% (active) | -98% (active) | -99.2% (active) | -97% (active) | -96.6% (active) | 4.22% (active) | -37% (active) | -17.9% (active) | 
COc1ccc(SC2c3ccc(C)cc3Oc3nc(N)c(C#N)c(N)c32)cc1 (stereo unspecified) | -59.8% (active) | -10.8% (active) | -94.3% (active) | -95.9% (active) | -97.9% (active) | -98.1% (active) | 28.7% | -33.5% (active) | -24.7% (active) | 
CN1CCN=C1c1ccc(NC(=O)c2ccc(C(=O)Nc3ccc(C4=NCCN4C)cc3)cc2)cc1 | 121% | 89.1% | 98.1% | 82.3% | 90.4% | 99.3% | 117% | 110% | 100% | 
Cc1cc(N2CCN(C)CC2)nc(NC2CCCC(Nc3ccnc4cc(Cl)ccc34)C2)n1 (stereo unspecified) | -66.7% (active) | 34.4% | -21% (active) | -100% (active) | -75.8% (active) | -88.6% (active) | 54.5% | -26% (active) | 1.05% (active) | 
COc1ccc(-c2cc(-c3ccc(Nc4ccnc5cc(Cl)ccc45)cc3)nc(N3CCOCC3)n2)cc1 | 90.3% | 90.4% | 49.2% | 87.8% | 9.38% (active) | 80.7% | 86.6% | 3.53% (active) | 23.9% | 
O=C(Cc1ccc(/C=C/C(=O)c2ncc[nH]2)cc1)Nc1ccc(F)cc1 | 79.1% | 34.8% | 17.4% | 17.2% | 35.9% | 46.4% | 66.9% | 2.63% (active) | 14.7% | 
Cc1ccc(C(SCC(N)C(=O)O)(c2ccccc2)c2ccc(C)cc2)cc1 (stereo unspecified) | -24.4% (active) | 43.1% | 29.9% | 38.6% | 60.7% | 56.3% | 29% | 6.28% (active) | 13.8% | 
CN(C)C(=S)N=Nc1c(O)[nH]c2ccccc12 | -12.6% (active) | 14.8% | 25.1% | -19.1% (active) | 28.9% | 16.9% | 1.31% (active) | -11.6% (active) | -12.4% (active) | 
COc1ccc2c(c1)C(=O)/C(=C/c1cccnc1)CC2 | 97.7% | 96.5% |  | 92.3% | 97.7% | 88.5% | 100% | 68% | 82.4% | 90.8
COc1nc2c(c(=O)n1C)CN(Cc1ccccc1)C=N2 | 106% | 111% | 116% | 77.3% |  | 106% | 131% | 103% | 105% | 98.1
NCCNc1nc(Nc2ccc(-c3nc4ccccc4[nH]3)cc2)c2cn[nH]c2n1 | 75% | 88.9% |  | 76.7% | 105% | 91.9% | 115% | -3.49% (active) | 8.24% (active) | 91.5
